Data on 42 sequences can be found in the supplement of paper PMC10681739.

Assay [1] has as its target T1, ETS1 (UniProt P14921).
T1 sequence: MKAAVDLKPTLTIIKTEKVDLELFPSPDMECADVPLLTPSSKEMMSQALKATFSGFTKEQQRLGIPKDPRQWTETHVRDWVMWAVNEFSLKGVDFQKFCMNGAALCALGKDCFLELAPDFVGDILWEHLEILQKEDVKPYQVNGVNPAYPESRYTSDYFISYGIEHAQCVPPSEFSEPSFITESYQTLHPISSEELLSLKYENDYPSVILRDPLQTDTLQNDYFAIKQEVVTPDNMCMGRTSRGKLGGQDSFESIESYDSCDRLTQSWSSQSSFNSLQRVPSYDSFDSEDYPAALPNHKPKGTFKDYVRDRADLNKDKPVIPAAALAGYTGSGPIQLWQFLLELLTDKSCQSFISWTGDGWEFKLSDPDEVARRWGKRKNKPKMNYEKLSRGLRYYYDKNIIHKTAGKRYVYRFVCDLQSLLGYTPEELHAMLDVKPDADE
The assay can be described thus: ETS1 binding intensity (PBM fluorescence), ETS1 alone (arbitrary fluorescence units); higher = stronger binding. The conditions noted are these: ETS1 concentration 1 nM; RUNX1 concentration 0 nM.

Assay [2] concerns the target RUNX1 (UniProt Q01196). The assay can be described thus: RUNX1 binding intensity (PBM fluorescence), RUNX1 alone (arbitrary fluorescence units); higher = stronger binding. The conditions noted are these: RUNX1 concentration 2 nM; ETS1 concentration 0 nM. As to the method:
(§1)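 Cooperative gcPBM on 36-bp genomic probes with neighbouring ETS1 and RUNX1 sites. Recombinant human RUNX1 (2 nM) was incubated alone or with ETS1 (25 nM) and detected with anti-RUNX1 antibody plus Alexa488 secondary. Values are medians over 4 replicate spots; the RUNX1+ETS1 data were normalised to the RUNX1-only data. The probes sit in constant array flanks that are not printed.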

The target in assay [3] is RUNX1 (UniProt Q01196). The experiment in a line: RUNX1 binding intensity (PBM fluorescence) in presence of ETS1, normalised to RUNX1-only experiment (arbitrary fluorescence units); higher = stronger binding. The note with it: RUNX1 concentration 2 nM; ETS1 concentration 25 nM. As to the method:
as §1
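Wherever RUNX1 binding intensity (PBM fluorescence) in presence of ETS1, normalised to RUNX1-only experiment is given: Full-length recombinant human ETS1 or RUNX1 bound to double-stranded 36-bp genomic probes on microarrays, detected by protein-specific primary antibody and Alexa488 secondary, spot fluorescence as median of four replicate spots.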
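Wherever RUNX1 binding intensity (PBM fluorescence), RUNX1 alone is given: Full-length recombinant human RUNX1 bound to double-stranded 36-bp genomic probes on a high-density microarray, scored as Alexa488 fluorescence per spot via anti-RUNX1 antibody, median of four replicate spots.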

Sequence of RUNX1 (Q01196 whole entry): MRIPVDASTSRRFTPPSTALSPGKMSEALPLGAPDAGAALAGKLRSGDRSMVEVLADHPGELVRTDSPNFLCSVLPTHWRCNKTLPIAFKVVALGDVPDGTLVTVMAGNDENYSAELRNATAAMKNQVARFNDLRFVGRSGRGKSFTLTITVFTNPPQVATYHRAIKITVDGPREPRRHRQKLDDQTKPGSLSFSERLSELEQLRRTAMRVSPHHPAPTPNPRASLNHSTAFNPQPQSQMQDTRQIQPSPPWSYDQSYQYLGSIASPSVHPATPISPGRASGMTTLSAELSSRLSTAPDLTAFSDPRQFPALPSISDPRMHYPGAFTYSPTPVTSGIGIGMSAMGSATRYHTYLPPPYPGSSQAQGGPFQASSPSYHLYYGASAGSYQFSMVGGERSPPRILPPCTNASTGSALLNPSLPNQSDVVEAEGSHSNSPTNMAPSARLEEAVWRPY

As to AACAGTTGCATAGGAAGTGGTCAGCTCTCCTCCACC, the ETS1 binding intensity in assay [1] amounted to 1260. Besides, the RUNX1 binding intensity in assay [2] was determined as 828; in assay [3], 999.
In the same order, the values of CCTCGCCCCCTTCCGCACCCACCCCACCGCGCTCCG are 807, 2040 and 2360.
In the same order, the values of TTTTTTCCGCCTGTAGGGTCACATTGTGGTTGATTG are 446, 1000 and 1790.
The corresponding values for CCTGGTCCGGAAGCGCTGTCCCCGCCTCCCGCATAG are 1950, 822 and 1430.
With AGCTGCAGTTGGGCAGGAAACCACAATGTCGAAGAC, the ETS1 binding intensity in assay [1] was 2490. The RUNX1 binding intensity in assay [2] is 1320; in assay [3], 2400.
The corresponding values for AGCTCCACCGGAAACGGCCTGGCCGCAGCCAATCAG are 7110, 806 and 2450.
The corresponding values for TTTACAGGAAATTACAGGGGTTAAACCAAACCACAA are 986, 941 and 1820.
For CGGGAGGGGCAGGAAGCGGACTGCGGTGGGGAAGGG, the ETS1 binding intensity in assay [1] is 2770. Also, the RUNX1 binding intensity in assay [2] was 939; in assay [3] it was 1470.
The sequence AATGAAGGAGGGGCAGGATGTGGTCTTGGTGAATCA showed an ETS1 binding intensity in assay [1] of 2520. The values for the RUNX1 binding intensity in assay [2] and in assay [3] were 746 and 1440, respectively.
In the same order, the values of GCGCGGCCCGGAAGGGGGTAACCGCTGAGTCTTTGA are 794, 784 and 1010.
As for AGGGGAGGAACCAGGAAGTTGTGGTAAACTGTAGCA, the ETS1 binding intensity in assay [1] amounted to 2490. Also, the values for the RUNX1 binding intensity in assay [2] and in assay [3] were 982 and 2360, respectively.
In turn, GAGCCGGAAGTGAAGGAGGGCTTGTGGGAGATGGAG gave an ETS1 binding intensity in assay [1] of 2710. In addition, the RUNX1 binding intensity in assay [2] worked out at 713; in assay [3], 1210.
In the same order, the values of GGGAACTGGGGAAGGGGATGTGGTAACCAGAACCAC are 543, 869 and 1050.
The corresponding values for CTGGGCTCGCCAGGCGGAAGTGGTTGGAGACTGCGT are 6330, 668 and 1510.
AATGCAGCATTTCCTCTCCAGTTCACCACAGGCCCC yielded an ETS1 binding intensity in assay [1] of 590. For the same sequence, the RUNX1 binding intensity in assay [2] is 1490; in assay [3], 2420.
In the same order, the values of TCCAAGGCGGAAAAAACCCGCCCTAAACCGCACCCC are 464, 1470 and 1460.
In the same order, the values of GGTTTCCGGGTGAAAAAAAAAAAAAAAACCACGCCA are 461, 906 and 1740.
The corresponding values for GAGGGCTGCTTCCTGCTCTGTGGAGGCCGCAGCGGG are 555, 682 and 1270.
CTGAGCCGGATGTTACTGGTTAGTGGTTTTCTTTAT returned an ETS1 binding intensity in assay [1] of 3290. The RUNX1 binding intensity in assay [2] came to 917; in assay [3] it was 1560.
In turn, TGGAGTGGAGGAAGTGGTGTTACCACAGCTCAGAGG yielded an ETS1 binding intensity in assay [1] of 1050. The RUNX1 binding intensity came to 726 in assay [2] and 1230 in assay [3].
In the same order, the values of CAGGCTCGCCACAGGGGAAGTGGTTAGGGCGGGTCC are 684, 775 and 890.
In the same order, the values of GCTTCTTCAGCCACATCCTGACCACAGCCCAGATTC are 496, 2350 and 5070.
The corresponding values for TTCACTTCCACCACTTCCTGTGGGTTTTGTTCATCC are 3090, 1530 and 5560.
GTATGGGAAGTGATCTGGCTGCAAACCGCAAGAGAG yielded an ETS1 binding intensity in assay [1] of 549. The RUNX1 binding intensity in assay [2] was found to be 4520; in assay [3], 7290.
The corresponding values for CAATGGATGGCCACATCCTCACCACAAACTGAGTCA are 368, 939 and 1360.
The corresponding values for GCTGCCGGAAAAGGCGCCGAGGTAACCGCCTCACTT are 479, 903 and 1020.
ACACCCCAGGCAGGATGTGGTAGGGGTTGCCCCAGA came in with an ETS1 binding intensity in assay [1] of 2740. The RUNX1 binding intensity was 741 in assay [2] and 2080 in assay [3].
The corresponding values for AGCGACAGCGGATGCTCTCTGGCCGCAACATTCTTT are 880, 769 and 1080.
As for CAACCCGGAAGCACTAACGGAGAAACCGCAACTCGG, the ETS1 binding intensity in assay [1] is 729. For the same sequence, the values for the RUNX1 binding intensity in assay [2] and in assay [3] were 3460 and 12700, respectively.
The sequence GACACAAGCCTCACAGGATGTGGTCAAAGAAGGTTG had an ETS1 binding intensity in assay [1] of 3830. Besides, the RUNX1 binding intensity in assay [2] came out at 762; in assay [3] it was 3910.
Sequence GCAGCTCTGGCAGGATGCGGTTAAATATGTAGCCAC came in with an ETS1 binding intensity in assay [1] of 2030. In addition, the RUNX1 binding intensity was found to be 2690 in assay [2] and 11300 in assay [3].
The corresponding values for GAATGGCGGATGTGGCTGGGGAGAGAAAGCCGCAGA are 914, 836 and 2610.
The corresponding values for CCTTGCAGCAACGGATGTGGGTTTTTTTTTTTCTTT are 4030, 1120 and 10500.
GACTTTTACGGAAATAGCAGTCCAAAACCGCGTCTA: the ETS1 binding intensity in assay [1] is 691. In addition, the RUNX1 binding intensity amounted to 868 in assay [2] and 1170 in assay [3].
The corresponding values for TTTCTGACACTCTCAGGATGTGGGTTTTCACACTGT are 1190, 828 and 1320.
TAGCCACGAACCGGAAACGTTAAACCACAGCTCCGT gave an ETS1 binding intensity in assay [1] of 9650. Also, the RUNX1 binding intensity was found to be 994 in assay [2] and 5730 in assay [3].
The corresponding values for GGACAGGAAGTTCCTGCAGCTTCTACCACAAACCTA are 2450, 829 and 1420.
In the same order, the values of TGAAGCAGGCGGAAGTGCTGTGGTTTCTGGCGACTG are 4090, 939 and 2830.
In the same order, the values of CCTGTTTCCTGCCATCTGCCCTTCCTTTGTGGTCAA are 774, 3310 and 6290.
Regarding CGTCTAATTGCAGGAAGTGGTTTGAAATGTTAATCT, in assay [1], the ETS1 binding intensity turned out to be 4180. Besides, the values for the RUNX1 binding intensity in assay [2] and in assay [3] were 1980 and 3650, respectively.
The corresponding values for CTGCTGACCAAAACAGGATGTGGTCTACACAAAGTG are 10300, 800 and 3500.
In the same order, the values of GAAAAATGAAGTTTCCGCAGTAACCACAACACAGCC are 556, 1350 and 2620.
